Experiments:
[1] = system: Human papillomavirus type 1a protein E7 (residues 44-93); experiment: small molecules binding HPV E7 44-93 – biochemical, small-molecule microarray, residues 44-93, 635 nm fluorescence, primary screen (AID 1108); conditions: fluorescence 635 nm, higher = more signal;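 note: E7 fragment applied at 1 µg/mL in TBST for 1 h at 4 C; score combines spot fluorescence with its signal to noise ratio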
[2] = hepatitis C replication reporter changes, two-sided – Huh7 cells, luciferase reporter, HCV replication inhibitor project, primary screen (AID 1109); conditions: Huh7 HCV replicon luciferase reporter, 48 h; higher = more signal;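 note: huh7 hepatoma cells harbouring a luciferase neomycin HCV replicon reporter; luciferase luminescence as measure of HCV replicon replication; test concentration not given here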
[3] = target: Left-right determination factor 2 (Homo sapiens) (UniProt O00292); experiment: small molecules binding LEFTY2 protein – biochemical, small-molecule microarray, 635 nm fluorescence scan, primary screen (AID 1110); conditions: higher = more signal
[4] = target: Calmodulin-1 (Homo sapiens) (UniProt P0DP23); experiment: small molecules binding calmodulin-1 with EGTA – biochemical, small-molecule microarray, Cy5-labelled CALM1, profiling panel (AID 1111); conditions: Cy5-CALM1 binding fluorescence, higher = more signal;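 note: labelled calmodulin applied in Tris saline Tween buffer holding calcium plus EGTA and DTT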
[5] = target: Calmodulin-1 (Homo sapiens) (UniProt P0DP23); experiment: small molecules binding Ca-loaded calmodulin-1 – biochemical, small-molecule microarray, Cy5-labelled CALM1, plus calcium, artefact control for SMM control-protein annotation, profiling panel (AID 1112); conditions: Cy5-CALM1 binding fluorescence, higher = more signal;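 note: score merges spot fluorescence with signal to noise from triplicate slides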
[6] = probe aWnt5a binding to arrayed compounds – biochemical, biotinylated probe, 635/667 nm fluorescence, primary screen (AID 1113); conditions: small-molecule microarray, higher = more signal;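 note: score merges 667 nm fluorescence intensity with signal-to-noise per printed feature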
[7] = probe aShh binding to arrayed compounds – biochemical, biotinylated probe, 635/667 nm fluorescence, primary screen (AID 1114); conditions: small-molecule microarray, higher = more signal;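 note: probe is biotin-labelled aShh protein from a stem cell growth factor screen; measures binding of labelled protein to compounds printed on the slide; score merges feature fluorescence at 667 nm with signal-to-noise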
[8] = probe aNog binding to arrayed compounds – biochemical, biotinylated probe, 635/667 nm fluorescence, primary screen (AID 1115); conditions: small-molecule microarray, higher = more signal;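 note: probe is biotinylated aNog protein used at 0.15 µg/mL for 1 h at 4 C; z-score combines 667 nm fluorescence of each spot with its signal to noise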
[9] = target: Torsin-1A-interacting protein 1 (Homo sapiens) (UniProt Q5JTV8); experiment: compound microarray binding of lysate hLAP1 – cell lysate, small-molecule microarray, COS7 lysate, 635/667 nm fluorescence, primary screen (AID 1116); conditions: 635 nm fluorescence, higher = more signal
[10] = target: Alpha-bungarotoxin (Bungarus multicinctus) (UniProt P60615); experiment: compounds binding labelled alpha-BTX control protein – biochemical, small-molecule microarray, Alexa647 label, 635/667 nm fluorescence, artefact control for SMM control protein annotation, profiling panel (AID 1117); conditions: alpha-BTX-A647 binding fluorescence, higher = more signal
Sequence of Alpha-bungarotoxin (Bungarus multicinctus) (P60615 whole entry, looked up): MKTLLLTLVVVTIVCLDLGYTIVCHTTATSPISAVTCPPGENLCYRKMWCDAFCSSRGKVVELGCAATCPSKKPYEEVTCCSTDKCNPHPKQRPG

Sequence of Torsin-1A-interacting protein 1 (Homo sapiens) (Q5JTV8 whole entry, looked up): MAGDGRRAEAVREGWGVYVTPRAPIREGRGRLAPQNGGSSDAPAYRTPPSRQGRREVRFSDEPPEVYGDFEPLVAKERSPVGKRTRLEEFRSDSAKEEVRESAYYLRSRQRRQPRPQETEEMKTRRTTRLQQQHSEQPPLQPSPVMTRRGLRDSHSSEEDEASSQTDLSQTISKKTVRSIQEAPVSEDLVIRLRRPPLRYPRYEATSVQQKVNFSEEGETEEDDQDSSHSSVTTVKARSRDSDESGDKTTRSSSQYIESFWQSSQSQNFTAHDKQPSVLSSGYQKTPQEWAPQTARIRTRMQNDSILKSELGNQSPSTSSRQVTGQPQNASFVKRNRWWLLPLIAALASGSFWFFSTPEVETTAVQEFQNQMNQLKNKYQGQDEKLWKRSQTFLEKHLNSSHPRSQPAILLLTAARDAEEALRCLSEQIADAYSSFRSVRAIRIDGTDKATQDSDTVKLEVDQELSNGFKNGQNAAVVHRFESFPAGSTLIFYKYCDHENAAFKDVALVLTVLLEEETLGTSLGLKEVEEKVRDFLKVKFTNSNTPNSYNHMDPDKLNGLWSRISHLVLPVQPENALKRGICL
Sequence of Left-right determination factor 2 (Homo sapiens) (O00292 whole entry, looked up): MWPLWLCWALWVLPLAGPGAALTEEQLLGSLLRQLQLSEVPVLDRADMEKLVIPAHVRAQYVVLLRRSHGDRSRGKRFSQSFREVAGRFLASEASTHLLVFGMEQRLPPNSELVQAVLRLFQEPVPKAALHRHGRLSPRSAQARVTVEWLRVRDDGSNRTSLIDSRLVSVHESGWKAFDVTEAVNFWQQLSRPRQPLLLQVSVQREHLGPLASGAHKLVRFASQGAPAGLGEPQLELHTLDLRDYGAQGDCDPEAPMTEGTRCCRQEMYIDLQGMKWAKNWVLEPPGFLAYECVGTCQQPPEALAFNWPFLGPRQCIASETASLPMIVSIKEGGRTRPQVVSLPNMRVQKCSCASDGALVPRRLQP

Compound	composite z-score [1]	z-score [2]	composite z-score [3]	composite z-score [4]	composite z-score [5]	composite z-score [6]	composite z-score [7]	composite z-score [8]	composite z-score [9]	composite z-score [10]
CC(=O)OC[C@H]1O[C@H](C#CCCc2ccccc2)C=C[C@@H]1OC(C)=O	-0.515	-1.12	0.751	-0.288	-0.715	-0.0721	0.0204	0.0658	0.128	1.53
COc1cccc([C@H]2Oc3ccc(OC)cc3C(=NO[C@@H](C)c3cc(-c4c(C)cc(C)cc4C)no3)[C@@H]2O)c1	-0.355	-1.71	-2.35	-0.831	0.668	-0.172	-0.195	0.0983	-0.589	-0.628
CCOC(=O)CCN1C(=O)[C@H]2[C@H]3[C@H](O)[C@H](O)CC(=O)[C@@H]3CC[C@H]2C1=O	0.555	-0.408	0.657	0.0068	-0.135	-0.0924	-0.138	-0.252	0.597	0.321
CC(C)(C)N1C(=O)[C@H]2[C@H]3[C@H](O)[C@H](O)CC(=NOC[C@@H](O)COCc4ccco4)[C@@H]3CC[C@H]2C1=O	-0.266	-0.287	0.0349	-0.235	0.314	-0.0685	-0.16	-0.0733	1.45	1.65
CC(C)=NOC[C@@H](O)[C@H]1O[C@@H]2OC(C)(C)O[C@@H]2[C@H]1O	0.855	0.674	0.989	0.0985	-0.29	0.163	0.0952	-0.191	0.243	0.154
COC(=O)[C@H](C)NC(=O)CCC1CC(OC(=O)NCc2ccc3c(c2)OCO3)CC2(CCCC(COC(=O)NCCc3ccc(Cl)cc3)O2)O1 (stereo not given in full)	0.536	-0.562	1.13	-0.209	-0.97	-0.0367	0.0893	-0.111	0.288	0.202
CC(CCN1CCCc2nc(C)c(C)cc21)=NO[C@@H](C)c1cn([C@H](CO)Cc2ccccc2)nn1	0.425	-0.0976	0.67	-0.168	-0.671	-0.0199	0.0952	0.139	0.527	0.117
COC(=O)[C@H](C)NC(=O)CCC1CC(OC(=O)NCc2cccc3ccccc23)CC2(CCCC(COC(=O)NCCc3ccccc3OC)O2)O1 (stereo not given in full)	1.39	-0.314	0.621	0.75	-0.37	-0.15	0.0141	0.0356	0.787	0.638
CCOC(=O)CCN1C(=O)[C@H]2[C@H]3[C@H](O)[C@H](O)CC(=NNC(=O)OCc4ccc(OC)cc4)[C@H]3CC[C@H]2C1=O	0.451	-2.44	0.214	-0.211	-0.509	0.0243	0.0121	0.0236	-0.176	0.354
C[C@H]1C=CCC(=O)OC[C@H](C)C(=O)N2CCC[C@H]2C(=O)OC1	-2.34	-0.971	1.62	-0.774	-1.82	-0.174	-0.0709	-0.137	1.71	-0.477
CCOC(=O)[C@H](CC(C)C)NC(=O)CCC1CC(OC(=O)NCc2ccc3c(c2)OCO3)CC2(CCCC(COC(=O)NCc3ccccc3)O2)O1 (stereo not given in full)	1.37	-0.0695	0.355	0.562	-0.158	0.0799	-0.153	-0.074	0.137	0.461
COC(=O)[C@H](C)NC(=O)CCC1CC(OC(=O)NCCc2ccc(F)cc2)CC2(CCCC(COC(=O)NCCOc3ccccc3)O2)O1 (stereo not given in full)	1.36	-0.213	0.781	1.55	0.236	0.055	0.123	-0.109	0.928	0.837
COCOc1ccc(Br)cc1C(=O)C=Cc1ccc2c(c1)OCO2	-0.478	-3.81	0.489	-0.978	-1.25	-0.0721	-0.2	0.0689	0.0258	0.075
COc1ccc(O[C@H]2C=C[C@@H](c3ccccc3)O[C@@H]2COC(=O)CCC(C)=NOC[C@@H](O)COCc2ccco2)cc1	-0.82	-0.681	-4.63	-2.11	-2.04	-0.449	-0.267	-0.715	-2.94	-1.65
